Data from publication PMC13494018.

B1: design_606_b60ff77f-1541-4e5f-8260-46d5e5f6b85e_411_dldesign_0_cycle1_af2pred (protein)
chain: MEEELEKEKKEAEKFLEETKKIAEEAVKRAESGEDIAGAAHELYELKSEAEYLAKTSSPEAAKLYKEAAKIAKEALEEVRKRGKERKA
B2: design_606_b60ff77f-1541-4e5f-8260-46d5e5f6b85e_1401_dldesign_0_cycle1_af2pred (protein)
chain: GAKAIAAKAAAYGYEIAAEIYRLDKEVGEKVRKYVVEKAKEAAASDEETAKKIGEEVKKEAEKALEEVKKK
B3: design_606_b60ff77f-1541-4e5f-8260-46d5e5f6b85e_1075_dldesign_0_cycle1_af2pred (protein)
chain: AEEKEKKAKEAAEKAEKFIEKAKKAIKEGDLFSAQAYVEAAKHAAEVAKKYDPEVGEKLLKKVEEVEKEI
B4: design_606_b60ff77f-1541-4e5f-8260-46d5e5f6b85e_888_dldesign_0_cycle1_af2pred (protein)
chain: EVEKLIKEVKEAGEKAAKADPDIADYIKNAVKTAEELMTKNAADLEKVKEIAEKAINTFKRIIENAEKAKELEAK
B5: design_606_b60ff77f-1541-4e5f-8260-46d5e5f6b85e_637_dldesign_0_cycle1_af2pred (protein)
chain: MEEEEERRRVLEIAREDAEEALAKAKAAAEKGELDGVAIGLARGNASVLDEETGKKVREAADKVEAAAKAAQAAK
B6: design_606_b60ff77f-1541-4e5f-8260-46d5e5f6b85e_118_dldesign_0_cycle1_af2pred (protein)
chain: MLEEVKEKAKELKAAKGTPEEKLKLAREARELFRRAREELSARGATPEEAEAMHELRQAAAELEAEAKRELKE
B7: design_606_b60ff77f-1541-4e5f-8260-46d5e5f6b85e_1592_dldesign_0_cycle1_af2pred (protein)
chain: AAAAAAAAERAAIQKELDEIRDKYLEELEKNPENAEEIIKKAKEAVEALAKKHAKFAEEILKGGNGYVSLIEATAKMLERRKKEE
B8: design_606_b60ff77f-1541-4e5f-8260-46d5e5f6b85e_1207_dldesign_0_cycle1_af2pred (protein)
chain: DEEKLKEAAEYLQEAAEYLAELKYLSKDPKNKELAEKAKKILKEAIEKGKKGTPEEALEIAKKAKEEIKKLAKKAKE
B9: design_606_b60ff77f-1541-4e5f-8260-46d5e5f6b85e_64_dldesign_0_cycle1_af2pred (protein)
chain: GSSEEAERDSRLVSEMVRAARAGAEAAARLPPAEAARYRAELAALVAAMYDALGAGSPAAEEYVARVRALAAEIAARAAAA
B10: design_606_b60ff77f-1541-4e5f-8260-46d5e5f6b85e_1160_dldesign_0_cycle1_af2pred (protein)
chain: AEAARRAALVAKVDAAFDDAGKTISEAKEKTPEEAKALVDAAIAKANAEAKAHPEAAKGFNAVADTAKSMGERIIAEKLA
B11: design_606_b60ff77f-1541-4e5f-8260-46d5e5f6b85e_1331_dldesign_0_cycle1_af2pred (protein)
chain: SELEKGREVIKKAAEKAKKAAKEAAEKKGDPKKGEEKIKEIKELEEEGAKAEDPKVKSEKAAKIRQIKAEAEFELKK
B12: design_606_b60ff77f-1541-4e5f-8260-46d5e5f6b85e_1085_dldesign_0_cycle1_af2pred (protein)
chain: ATAKEAAEYAEKAREYMVELEYERIKAKREGDEETAKRLEKAIEEVREKLKKAREAMKAGDKEKALEYSKEALEIAKKAVEELKA
B13: design_606_b60ff77f-1541-4e5f-8260-46d5e5f6b85e_1497_dldesign_0_cycle1_af2pred (protein)
chain: MEEESKKYIETATALLEEAKKALEEDKEKGLKLLEEASALAYEKAAEARQLGDKETAEKLREIAKEAREAAKKAR
B14: design_606_b60ff77f-1541-4e5f-8260-46d5e5f6b85e_733_dldesign_0_cycle1_af2pred (protein)
chain: DAATQKKASEAAAEAHEAAAEFTNKLKDKELKDKIKEIVREAIEKGKAATPEEALKIFTEAKKKIEDAAKKYA
B15: design_606_b60ff77f-1541-4e5f-8260-46d5e5f6b85e_1152_dldesign_0_cycle1_af2pred (protein)
chain: EEAEKYLKEIEKAKEEAEKLAEELKEEGDSKAAAKAATAAAVAESAALAAKANPEKAKEAAEKAKKALEKAKKYAKESREKKKA
B16: design_606_b60ff77f-1541-4e5f-8260-46d5e5f6b85e_370_dldesign_0_cycle1_af2pred (protein)
chain: DLVKEASKLSGQAYEYKAAADVGVLNKEELKAGAEIAKKAAELAKKIAKETTPEEAKKYLKQAETMKKIAEYLEKKAQEL
B17: design_606_b60ff77f-1541-4e5f-8260-46d5e5f6b85e_1596_dldesign_0_cycle1_af2pred (protein)
chain: SAAVKEKVAELTKKVNEARDNAFETGNWEEELAKIEKLAAEIAKVGNAEQAEAAEKGVNAMKSMAEALKEMEKK
B18: design_606_b60ff77f-1541-4e5f-8260-46d5e5f6b85e_724_dldesign_0_cycle1_af2pred (protein)
chain: AAAQKAAEAAATLYENSNEAIWLAKKEGAKGAVEGKKLLEKGVAAAEAAAKEASPEDAAKLKKLAESRKERTEKAIKKALA
B19: design_606_b60ff77f-1541-4e5f-8260-46d5e5f6b85e_1086_dldesign_0_cycle1_af2pred (protein)
chain: EKAEKLIKEIKKLAKEAKKSTPEEAKKLLEEAKKLAKEVAKLGPEAAKLAKKALSEAAAAYYENKAENEWKERKEKE
B20: design_606_b60ff77f-1541-4e5f-8260-46d5e5f6b85e_200_dldesign_0_cycle1_af2pred (protein)
chain: EEEKLIADSAKEVDAAADKAMDAMAKNKEAAKAAKAELEALAAKFKELAEKGSPEVAKKMNLAAKTMKRFAELLKKAAS
B21: design_606_b60ff77f-1541-4e5f-8260-46d5e5f6b85e_1400_dldesign_0_cycle1_af2pred (protein)
chain: MAEAAQKAWENIAEAEYYAKKLKENPELKEEAKKIEEKIKKAKELLKKAQKTGDGELAKEAEKLAKEAAKEAKELVEK
B22: design_606_b60ff77f-1541-4e5f-8260-46d5e5f6b85e_1003_dldesign_0_cycle1_af2pred (protein)
chain: SMKEKEEKYKEAKEKLEKQREAVKEGEKLAKESPEMGLALMRAAVKRAEEVAKKLEKEDPEKGPEAKKMAEEVRKLAKEAEKKIKEEL
B23: design_606_b60ff77f-1541-4e5f-8260-46d5e5f6b85e_1599_dldesign_0_cycle1_af2pred (protein)
chain: MPVVKAVSEYTKFVVSKMREAAAAGASEEELVGAVEEGEKYGEELGKKIGEEALEAVKDLSEMFKESARAAARARKA
B24: design_606_b60ff77f-1541-4e5f-8260-46d5e5f6b85e_1326_dldesign_0_cycle1_af2pred (protein)
chain: AEAEKKAEEAAKEAEKIYKEMLKAVETKSKEEAAKFAKEAAEKLKKLAKKIYEATGKVPLEVLLALAEARVIAKK
B25: design_606_b60ff77f-1541-4e5f-8260-46d5e5f6b85e_148_dldesign_0_cycle1_af2pred (protein)
chain: NPKIEGEAALTRAEGAYESAKALPPEKAAEAYRKAAEIAKKQAEEAEKAGEEAKPYAEKIRKIAKEAEKKAKELEKA
B26: design_606_b60ff77f-1541-4e5f-8260-46d5e5f6b85e_600_dldesign_0_cycle1_af2pred (protein)
chain: AAAAEAKGKKINELRIEANDYAYEHEINSSNPELSKAYKEEAEKKIKEAEKIDPEGGKRIKKSFESIEEHVKKNL
B27: design_606_b60ff77f-1541-4e5f-8260-46d5e5f6b85e_580_dldesign_0_cycle1_af2pred (protein)
chain: MTEEEKKEAEKKAEEIKKLGKELAKKVLNSKDAEKEVKKAKKELREKGKKLAEAGNPEAKKIISKAVSEAYQLLNEAEWKNLK
B28: design_606_b60ff77f-1541-4e5f-8260-46d5e5f6b85e_1318_dldesign_0_cycle1_af2pred (protein)
chain: DVAAALAAAKAAAAAKMAEVKKYGAETAEAVKDAIDMGNIYGAGSLAEVMVGPEAGKIAKAAAEAAAKARELAAKA
B29: design_606_b60ff77f-1541-4e5f-8260-46d5e5f6b85e_762_dldesign_0_cycle1_af2pred (protein)
chain: SEEEKKIKELAKEMEEVGKEAAEAGKKNPEEGKKLRDIMIKLANEAVALAEKLGLEEEAKKIKEKAAELSAKAYEAIAENLA
B30: design_606_b60ff77f-1541-4e5f-8260-46d5e5f6b85e_1298_dldesign_0_cycle1_af2pred (protein)
chain: KEEEEKQIKELKEKVEKLKKEAEEAKTAEEALKVFKEARKVGKEARKLAEKASPELAKKAKEVAKEAAKVAELAAEKYAEKKSEEIRK
B31: design_606_b60ff77f-1541-4e5f-8260-46d5e5f6b85e_364_dldesign_0_cycle1_af2pred (protein)
chain: AEARDKAILEKAKKETEELAKKAEELAKKGAKKEEIEKVIKEIRKVGKEYAAKASPEVAPEILTIAGDAVAEAKGAYQEAKIK
B32: design_606_b60ff77f-1541-4e5f-8260-46d5e5f6b85e_976_dldesign_0_cycle1_af2pred (protein)
chain: SSEEIEEKNRKVSEVVHHAIKAIKAYADPALRDAYLAKAKAILPDAADALAAQVDAAKTGSTADAILNVADIAWDALT
B33: design_605_6ebdab39-eaab-4492-afcb-164e20c3b25e_2479_dldesign_0_cycle1_af2pred (protein)
chain: MKEASEAAAKAYEYMAEALYYGKKASEEAAKEAEKAAKEVKELLKKAREAAKEGKYEEAKKLAEEAYKLAKETYEKLKKELEKKKA
B34: design_606_b60ff77f-1541-4e5f-8260-46d5e5f6b85e_905_dldesign_0_cycle1_af2pred (protein)
chain: DNEEKKKELKEEAEKYKEELLKEKDEALKAGDFESAIFISKKAVKIKKLEEEGKKGNKEEVEKKKEEIKKEAKEALEFYKKNKE
B35: design_606_b60ff77f-1541-4e5f-8260-46d5e5f6b85e_898_dldesign_0_cycle1_af2pred (protein)
chain: MNITEKVAAAAQAALAALADPATAVAALSAARFTALDLVSEDIEAGEVAIEIFEKGDAGSRRVARIIRSHVEALKRN
B36: design_606_b60ff77f-1541-4e5f-8260-46d5e5f6b85e_842_dldesign_0_cycle1_af2pred (protein)
chain: MEEAKKKITELAEAAAAADPETAKKLLAEASRYLIDYISKNKLDSETISELVSYLKEKGKEALAQAKAKEAAA
B37: design_606_b60ff77f-1541-4e5f-8260-46d5e5f6b85e_490_dldesign_0_cycle1_af2pred (protein)
chain: MEAAKEAAKKVLELADLSAEASAEDFPEVEKKAEEALKFAEEVAKEDPEAGEKAKRTVKRILEDTRKAVEK
B38: design_606_b60ff77f-1541-4e5f-8260-46d5e5f6b85e_1000_dldesign_0_cycle1_af2pred (protein)
chain: MSEYEKNLARAEAYADQLLDSAKKTGAAKGPEAEVAATKEAKDAATKYANSLGEEVGKEIKAKMEKEVKAVADAAAKALAA

biological target: VTCN1, Q7Z7D3
Sequence (Q7Z7D3 whole entry): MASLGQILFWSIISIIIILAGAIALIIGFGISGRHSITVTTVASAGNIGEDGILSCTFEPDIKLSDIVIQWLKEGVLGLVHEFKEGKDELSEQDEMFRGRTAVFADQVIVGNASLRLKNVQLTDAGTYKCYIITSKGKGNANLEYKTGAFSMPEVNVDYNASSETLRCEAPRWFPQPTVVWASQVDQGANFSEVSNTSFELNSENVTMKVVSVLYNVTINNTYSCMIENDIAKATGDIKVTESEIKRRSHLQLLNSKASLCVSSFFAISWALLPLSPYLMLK

Binding in a display sort, inactive:
B1 not found, B2 not found, B3 not found, B4 not found, B5 not found, B6 not found, B7 not found, B8 not found, B9 not found, B10 not found, B11 not found, B12 not found, B13 not found, B14 not found, B15 not found, B16 not found, B17 not found, B18 not found, B19 not found, B20 not found, B21 not found, B22 not found, B23 not found, B24 not found, B25 not found, B26 not found, B27 not found, B28 not found, B29 not found, B30 not found, B31 not found, B32 not found, B33 not found, B34 not found, B35 not found, B36 not found, B37 not found, B38 not found
